Bioassay records as filed in PubChem.
An excerpt weighted towards active compounds, which were near 4.2% of everything screened.
V-ATPase pH – regulators of yeast V-ATPase proton pumping, primary screen, pHLuorin cytosolic pH fluorescence; S. cerevisiae; AID 504577, 2011; response, % at 10 µM; actives 0.37% (n = 350,000); in the data active = response mostly above about 7.3%, no sharp cut-off; inactive = mostly below about 5.4%; also: actives read high
NALP1 inh – NALP1 inflammasome inhibitors in reconstituted yeast, colorimetric, S. cerevisiae, triplicate retest | S. cerevisiae NALP1/ASC/caspase-1 growth, X-gal OD620, 72 h | inhibition, % at 10 µM | actives 0.61% (n = 280,000) | AID 2071, 2009; in the data active = inhibition mostly above about 24%, no sharp cut-off; inactive = mostly below about 32%
tim10-1 inh – growth inhibitors of tim10-1 mutant yeast, primary screen, luminescence, uHTS; S. cerevisiae tim10-1 ts strain growth, BacTiter-Glo, 24 h; inhibition, % at 20 µM; actives 2.2% (n = 330,000); AID 463190, 2010;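 active = inhibition of at least 40%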;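 also: mutant grown at 25 °C; 0% = DMSO wells with yeast and 100% = wells holding no yeast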
tim23-1 inh – growth inhibitors of tim23-1 mutant yeast, primary screen, luminescence, uHTS; S. cerevisiae tim23-1 growth, BacTiter-Glo luminescence, 24 h; actives 1.3% (n = 330,000); inhibition, % at 20 µM;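 active = growth inhibition of the mutant yeast at or above 50%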;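 also: temperature-sensitive mutant grown at 25 °C; plate controls were DMSO-treated mutant yeast for no effect and medium wells lacking yeast for full effect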
NLRP3 yeast inh – NALP3 inflammasome inhibitors in reconstituted yeast, primary screen, luminescence, uHTS; Yeast reconstituted NLRP3/ASC/caspase-1, beta-gal luminescence, 24 h; inhibition, % at 10 µM; actives 0.39% (n = 330,000);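 active = inhibition of 50% or more; inactive = inhibition below 50%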;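 also: plate controls were induced DMSO wells for no effect and uninduced yeast grown without galactose for full effect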
TIM10 inh – growth inhibitors of isogenic TIM10 control yeast, primary screen, counter-screen for tim10-1 yeast inhibitor project, luminescence, uHTS. S. cerevisiae TIM10 strain growth, BacTiter-Glo luminescence, 24 h. actives 1.4% (n = 330,000). inhibition, % at 10 µM. AID 463195, 2010;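 active = inhibition of 40% or more at the single tested concentration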;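 also: wild-type TIM10 isogenic control strain grown at permissive 25 °C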
NALP3 confirm – NALP3 inhibitors retested in yeast, confirmation, luminescence, single concentration; shares compounds with NLRP3 yeast inh; yeast expressing human NALP3; inhibition, % at 10 µM; actives 81% (n = 1,300); AID 435006, 2010; in the data active = inhibition above about 48%
Casp1 ASC ctr – CASP1-PYCARD signaling inhibition in yeast, confirmatory test, counterassay for NLRP3 inhibitor program, one-dose; shares compounds with NLRP3 yeast inh; yeast expressing Caspase-1-ASC, luminescence counter screen; inhibition, % at 10 µM; actives 66% (n = 1,000)
NALP3 retest – NALP3 inhibitors in yeast, repeat test, confirmation, luminescence, single concentration, retest | shares compounds with NLRP3 yeast inh | yeast expressing human NALP3, luminescence read-out | inhibition, % at 10 µM | actives 53% (n = 1,000) | AID 488794, 2010
tim10-1 conf – growth inhibitors of tim10-1 mutant yeast, confirmation, single concentration, luminescence, S. cerevisiae | shares compounds with tim10-1 inh | S. cerevisiae tim10-1 ts strain growth, BacTiter-Glo, 24 h | inhibition, % at 20 µM | actives 56% (n = 7,400);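 active = inhibition of yeast growth at or above a set limit in either of two repeat tests at 20 µM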;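 also: tim10-1 mutant grown at permissive 25 °C to find synthetic lethal compounds; 0% = DMSO yeast wells and 100% = medium wells without yeast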
TIM10 conf – growth inhibitors of wild-type TIM10 yeast, confirmation, counter-screen for tim10-1 synthetic lethality project, single concentration, luminescence, S. cerevisiae | shares compounds with TIM10 inh | S. cerevisiae tim10 strain growth, BacTiter-Glo luminescence, 24 h | inhibition, % at 10 µM | actives 63% (n = 4,600) | AID 463215, 2010;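 active = inhibition of yeast growth at or above a set limit in either of two replicates at 10 µM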;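 also: this counterscreen used the strain with wild-type TIM10; 0% = yeast with DMSO and 100% = medium wells lacking yeast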
Starred values were filed as active, the others as inactive; / = no result shown. Rule as the data show it, unless noted: active = inhibition above about 50%; inactive = the rest.

SMILES | V-ATPase pH | NALP1 inh | tim10-1 inh | tim23-1 inh | NLRP3 yeast inh | TIM10 inh | NALP3 confirm | Casp1 ASC ctr | NALP3 retest | TIM10 conf | others
CSc1ccc2c(c1)N(CCC1CCCCN1C)c1ccccc1S2 (configuration not stated) | -0.4 | 50.1* | 23.0 | 17.0 | 52.1* | 52.5* | 60.1* | 51.9* | 32.8 | 29.1
Cc1[nH]c2ccccc2c1C(=O)/C=C\c1ccccc1Cl | 0.7 | / | 30.1 | 47.4 | 53.0* | 42.7* | -20.0 | / | / | 11.8
O=c1c(O)c(-c2cccs2)oc2ccccc12 | -2.5 | 50.3 | 41.8* | 15.5 | 67.4* | 65.3* | 86.5* | 78.5* | 73.3* | 71.2* | tim10-1 conf=35.2*
CCOC(=O)c1ccc(Nc2sc(C(=O)c3cccc([N+](=O)[O-])c3)c(N)c2C#N)cc1 | 1.8 | 14.6 | -28.9 | -32.4 | 14.5 | -22.8 | / | / | / | /
NNC(=O)c1csc(-c2ncc(C(F)(F)F)cc2Cl)n1 | 2.7 | -4.6 | -21.6 | -29.5 | 8.9 | 1.1 | / | / | / | /
CCS(=O)(=O)N1CCC(C(=O)Oc2ccc(Cl)cc2)CC1 | -1.0 | 9.5 | -0.9 | 11.7 | 24.9 | 1.8 | / | / | / | /
CC(=O)Nc1ccc(O)c(-c2nc3ccccc3s2)c1 | -1.8 | 14.3 | 2.6 | 28.2 | 55.7* | 46.2* | 67.4* | / | / | -2.1
N#Cc1nc(-c2cccs2)oc1NCCc1ccccc1 | -0.6 | 7.1 | 57.0* | 36.3 | 70.6* | 64.8* | 77.0* | 70.0* | 62.6* | 67.8* | tim10-1 conf=38.1*
CCOC(=O)c1ccccc1N1C(=O)CSC1=S | 0.2 | 28.4 | 49.5* | 42.2 | 54.2* | 48.5* | 48.2 | 48.2 | 35.4 | 45.5* | tim10-1 conf=26.9
COc1ccc(Sc2cc(C(F)(F)F)nc(-c3ccccn3)n2)cc1 | 4.8 | 5.8 | 36.6 | 33.8 | 51.4* | 44.9* | 64.4* | 54.8* | 45.4 | 31.2*
COc1ccccc1-c1cc(C(F)(F)F)nc(S(C)(=O)=O)n1 | -1.7 | -2.0 | 13.1 | -9.0 | -20.5 | 18.4 | / | / | / | /
CCCCn1c(-c2csc3c2CCCC3)n[nH]c1=S | / | 5.9 | 20.5 | 34.0 | 53.8* | 42.9* | 66.2* | 65.3* | 54.7* | 24.4
COc1ccc(/C=C2\CCc3ccccc3C2=O)cc1OC | -2.1 | -3.3 | 32.9 | 37.8 | 28.2 | 19.1 | / | / | / | /
COc1ccc(-c2nc3ccccc3s2)cc1O | -0.3 | -2.8 | 25.8 | 0.1 | 73.4* | 47.4* | 46.4* | 73.0* | 64.2* | -24.0
Cc1ccccc1OCCC(=O)OCC(=O)Nc1c(F)cccc1F | -1.6 | / | 10.1 | 24.8 | -4.3 | 5.9 | / | / | / | /
CCOP1(=O)OCC2OC(n3cnc4c(N)ncnc43)C(O)C2O1 (configuration not stated) | -0.4 | / | -10.5 | -1.2 | -0.7 | 1.0 | / | / | / | /
Cc1cc(C)c(C(=O)NNC(=O)c2cccnc2)c(C)c1 | -1.1 | 11.4 | 10.8 | 7.7 | 8.1 | -11.4 | / | / | / | /
CCN(CC)c1ccc(NC(=O)CNCc2ccccc2Cl)c(C)c1 | -3.2 | 9.1 | 26.3 | 26.5 | 14.2 | 2.3 | / | / | / | /
Cc1ccc(-n2ncc3c2CC(C)(C)CC3NC(=O)CCc2cccnc2)cc1 (configuration not stated) | 0.4 | 0.6 | 11.1 | 11.1 | 7.7 | -0.8 | / | / | / | /
Cn1c(Cl)c(C(=O)Nc2ccccc2)c2ccccc21 | 6.7 | -0.1 | -7.1 | 46.2 | 60.3* | 51.1* | 82.2* | 56.5* | 51.4* | 56.9*
Cc1ccc(N/N=C(\C#N)C(N)=S)cc1C | 0.1 | 11.0 | 37.7 | 30.3 | 66.9* | 42.2* | 55.5* | 41.6 | 40.8 | 25.9
CC(=O)Nc1ccc2nc(-c3ccccc3)cn2c1 | -4.0 | 27.0 | -21.0 | 1.4 | 2.8 | -1.9 | / | / | / | /
Nc1nc(Nc2ccc(Cl)cc2)c(NC=O)c(=O)[nH]1 | 3.9 | / | 17.3 | 2.6 | 10.8 | 2.0 | / | / | / | /
COc1ccc2c(=O)c(-c3cnn(-c4ccccc4)c3)c(C)oc2c1 | 3.0 | -2.9 | 48.3* | 46.4 | 61.9* | 69.9* | 65.7* | 58.5* | 68.2* | 65.2* | tim10-1 conf=29.1
Cc1[nH]c2ccccc2c1C(=O)COC(=O)c1ccc([N+](=O)[O-])s1 | 2.5 | 7.4 | -17.8 | 27.0 | 55.8* | 71.2* | 77.6* | 85.4* | 87.0* | 83.2*
SMILES | V-ATPase pH | NALP1 inh | tim10-1 inh | tim23-1 inh | NLRP3 yeast inh | TIM10 inh | NALP3 confirm | Casp1 ASC ctr | NALP3 retest | TIM10 conf | others
Cc1c(Cc2ccccc2)sc(NC(=O)c2ccco2)c1C(N)=O | 0.2 | 4.2 | 14.5 | 48.6 | 85.4* | 50.6* | 92.0* | 95.0* | 85.8* | 51.3*
CN1CCN(Cn2cc(/C=C/C(=O)c3ccccc3)c3ccccc32)CC1 | -5.4 | 0.4 | 61.6* | -61.4 | 67.0* | 66.7* | 73.8* | / | / | 65.2* | tim10-1 conf=0.2
CC1CCc2c(C(=O)Nc3nccs3)csc2C1 (configuration not stated) | -0.8 | 29.8 | 34.2 | 42.7 | 58.1* | 43.5* | 69.2* | 76.8* | 46.0 | 43.4*
O=C(CSc1cccc[n+]1[O-])c1ccc(Cl)s1 | 1.5 | 27.5 | 9.1 | 12.6 | -2.6 | -20.9 | / | / | / | /
CCOC(=O)C1=C(N)Oc2cc(O)ccc2C1c1ccccc1 (configuration not stated) | -2.0 | 5.6 | 10.7 | 14.3 | 14.0 | 12.1 | / | / | / | /
C=CCNC(=O)c1ccc2nc(Cc3ccc(OC)cc3)oc2c1 | -1.7 | / | / | / | / | / | / | / | / | /
CN(C)CCCN(C(=O)c1cc(-c2cccs2)nc2ccccc12)c1nc2ccc(F)cc2s1 | -2.2 | 28.7 | 32.5 | 13.3 | 51.6* | 49.4* | 64.7* | 50.1* | 45.7 | 31.7*
CCc1ccc(OCC2NCCc3cc(OC)c(OC)cc32)cc1 (configuration not stated) | 0.6 | 29.5 | 33.3 | 30.0 | 10.2 | 25.1 | / | / | / | /
Nc1ncc(Br)cc1S(=O)(=O)NCCC(=O)NCCc1ccccc1 | -3.6 | 7.9 | -7.0 | -15.4 | 0.6 | 6.9 | / | / | / | /
